# Assay results from PubChem BioAssay (NCATS).
# Inconclusive results are not listed. The source made the active and inactive calls. Calls come from the whole dose curve; as a rule, active = well fitted cell-killing curve with a large enough effect; inconclusive = small, poorly fitted or top-dose-only effect; inactive = flat fitted curve, though single readings scatter.
# Assay: Cell Viability - LYMP2-002 (AID 977);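 note: compound exposure lasted 24 h at 37 °C; plate controls were DMSO only for no effect and 92 µM tetraoctylammonium bromide for full effect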
# Conditions: LYMP2-002 lymphoblastoid cell viability, qHTS; series mostly up to 92.2 µM; activity change, negative = cytotoxic: at the top concentration
# Summary of the method: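 Human lymphoblastoid cells, 2500/well, complete medium; 5 h 37 C settle; compound 24 h 37 C; CellTiter-Glo, 30 min RT; luminescence. Decrease in ATP = cytotoxicity; AC50 via Hill equation.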
row,SMILES,"activity change, negative = cytotoxic"
1,COc1ccc(O)cc1,-9.62% (inactive)
2,CCN(CC)C(=O)c1cccc(C)c1,7.62% (inactive)
3,CC(=O)Nc1ccccc1,7.37% (inactive)
4,O=C1C(c2[nH]c3ccccc3c2O)=Nc2ccccc21,-12.4% (inactive)
5,CCCC(O)C(CC)CO (stereo unspecified),6.34% (inactive)
6,Cc1cc(=O)[nH]c(=S)[nH]1,-10.9% (inactive)
7,CC(=O)Nc1ccc(C(=O)O)cc1,-4.96% (inactive)
8,CCCCCCCC(=O)OCC(COC(=O)CCCCCCC)OC(=O)CCCCCCC,0.611% (inactive)
9,O=C(O)CCCCC1CCSS1 (stereo unspecified),2% (inactive)
10,Cc1cc(C)nc(NS(=O)(=O)c2ccc(N)cc2)n1,-1.47% (inactive)
11,CC1CC(OC(=O)c2ccccc2O)CC(C)(C)C1 (stereo unspecified),9.34% (inactive)
12,Cc1c(N(C)C)c(=O)n(-c2ccccc2)n1C,0.909% (inactive)
13,O=C(c1ccccc1)C(O)c1ccccc1 (stereo unspecified),7.46% (inactive)
14,C=CCNC(N)=S,0.0222% (inactive)
15,FC(F)(F)C(Cl)Br (stereo unspecified),-5.28% (inactive)
16,CC(=O)OCC(COC(C)=O)OC(C)=O,4.14% (inactive)
17,Nc1ccc(S(=O)(=O)c2ccc(N)cc2)cc1,-2.87% (inactive)
18,CC(=O)Nc1cccc(O)c1,-5.97% (inactive)
19,CC(=O)NS(=O)(=O)c1ccc(N)cc1,-22.3% (inactive)
20,CCCCCC(N)=O,-11.7% (inactive)
21,CCCCOC(=O)c1ccc(N)cc1,-14.1% (inactive)
